# Test results published in PubChem BioAssay (EPA / NIEHS).
# Several values for one entry are separate records, joined by “and”; a condition that tells them apart may be missing. Identical values can stand only once. Some structures have more than one record in an assay (separate samples or runs), and their calls can disagree. Activity calls are given as the source filed them. How the source made its calls: active means hit-call score of the fitted dose curve at least 0.9, where 1 is the maximum; inactive means score below 0.9.
# Assay: BSK_3C_VCAM1: BioMAP Diversity Plus: 3C Assay for Vascular cell adhesion molecule 1 (VCAM1) Biomarker Activity (AID 2282999)
# Conditions: BioMAP 3C HUVEC, VCAM1 ELISA, cytokine-stimulated; actives raise or lower the signal
# Experimental: BSK_3C is a cell-based, multiplexed-readout assay that uses umbilical vein endothelium, a human vascular primary cell, with measurements taken at 24 hours after chemical dosing in a 96-well plate.BSK_3C_VCAM1 is an assay component measured in the BSK_3C assay. It measures VCAM-1 antibody related to regulation of gene expression using ELISA technology.Data from the assay component BSK_3C_VCAM1 was analyzed into 1 assay endpoint. This assay endpoint, BSK_3C_VCAM1, was analyzed with bidirectional fitting relative to DMSO as the negative control and baseline of activity. Using a type of binding reporter, gain or loss-of-signal activity can be used to understand changes in the signaling as they relate to the gene VCAM1. Furthermore, this assay endpoint can be referred to as a primary readout, because this assay has produced multiple assay endpoints where this one serves a signaling function. To generalize the intended target to other relatable targets, this assay endpoint is annotated to the cell adhesion molecules intended target family, where the subfamily is Immunoglobulin CAM.
# The levels of cell surface (or secreted, indicated by the prefix "s") biomarker endpoints were measured by ELISA. Overt cytotoxicity to cells in confluent adherent cultures (all systems other than the BT system) was assessed by measuring total protein levels using sulforhodamine B (SRB) staining in parallel cultures at the time of biomarker measurements, indicated as SRB endpoints. For proliferation assays for adherent cell types, individual cell types are cultured at sub-confluence and relative cell numbers quantified by SRB staining at time points optimized for each system (48 h: 3C and CASM3C systems; 72 h: BT and HDF3CGF systems; 96 h: SAg system). SRB was performed by staining cells with 0.1% SRB after fixation with 10% TCA and reading wells at 560 nm.Viability and proliferation of PBMC (T cells) was quantified by Alamar Blue reduction for the SAg and BT systems. For PBMC viability (referred to as PBMC Cytotoxicity within the assay endpoint names), cells were plated (75,000/well in a 96-well plate) and then chemical samples added for 1 h before addition of activators, SEB and TSST-1 (20 ng/mL final concentration each). Cells were incubated for 90 h. Then, Alamar Blue (20 uL/well) (Invitrogen, Cat DAL1100) was added for 6 h, and the plates were read with a fluorescence microplate reader at 546/580 nm (excitation/emission). For PBMC proliferation, cells were plated and activated as above but incubated for only 16 h prior to addition of Alamar Blue. Plates were read after 6 h.
SMILES,outcome,AC50
O=C(O)C(F)(F)OC(F)(F)C(F)(F)OC(F)(F)C(F)(F)C(F)(F)C(F)(F)F,inactive,
CCC(=O)OCC=Cc1ccccc1,inactive,
OCC(F)(OC(F)(F)C(F)(OC(F)(F)C(F)(F)C(F)(F)F)C(F)(F)F)C(F)(F)F (stereo not given),inactive,3.72 µM (active)
CC(=O)CCC=C(C)CCC=C(C)C,,30.9 µM (active)
CC1(C)[C@H](C=C(Cl)Cl)[C@H]1C(=O)OCc1cccc(Oc2ccccc2)c1,inactive,
c1ccc(Sc2ccccc2)cc1,,39.1 µM (active)
CC(=O)c1ccc(C)cc1,inactive,
CC(=O)OC(C)(C)C1CC=C(C)CC1 (stereo not given),inactive,
CC1=CC(C)C(C=O)C(C)C1 (stereo not given) (tested in a mixture with another compound),inactive,
C=C(F)C(=O)OC(C(F)(F)F)C(F)(F)F,inactive,
c1ccc(OCCOc2ccccc2)cc1,inactive,
NC(=O)c1c(Cl)cccc1Cl,inactive,
C[C@]12CC[C@@H]3c4ccc(O)cc4CC[C@H]3[C@@H]1CC[C@@H]2O,inactive,
OCCN1CCOCC1,inactive,
CCCO[Si](OCCC)(OCCC)OCCC,inactive,
C=C(C)C(=O)OCCC(F)(F)C(F)(F)C(F)(F)C(F)(F)C(F)(F)C(F)(F)C(F)(F)C(F)(F)F,inactive,
CCOC(=O)C=Cc1ccccc1,inactive,
O=S(=O)(O)C(F)(F)C(F)(F)OC(F)(F)C(F)(F)F,inactive,
O=C1OC2(c3ccc(O)cc3Oc3cc(O)ccc32)c2ccccc21,inactive,
CC(C)CCCC(C)(C)O,inactive,

SMILES,outcome,AC50
Nc1ccc(N)c([N+](=O)[O-])c1,inactive,
CC(C)(CO)CO,inactive,
CCCCCCCCCCCCS,,20 µM (active)
CCCCCCCCCC(=O)OCC,,32.5 µM (active)
CC/C(=C(\c1ccccc1)c1ccc(OCCN(C)C)cc1)c1ccccc1,,9.97 µM (active) and 9.7 µM (active)
CC(=O)OCC=C(C)CCC=C(C)CCC=C(C)C,inactive,
O=C(O)C(F)(F)C(F)(F)C(F)(F)C(F)(F)C(F)(F)C(F)(F)C(F)(F)C(F)F,inactive,
C=C(C)C(N)=O,inactive,
C#C[C@]1(O)CC[C@H]2[C@@H]3CCc4cc(O)ccc4[C@H]3CC[C@@]21C,inactive,
CCCCOCCOCCO,inactive,
CCOC(=O)CCCCCCCCC(=O)OCC,inactive,
CCCCCCCC1CCCC1=O (stereo not given),,35.8 µM (active)
O=S1(=O)CC(Cl)(Cl)C(Cl)(Cl)C1,,0.618 µM (active)
CC(C)Cc1ccc(C(C)C(=O)O)cc1 (stereo not given),inactive,
c1ccc2c(c1)-c1ccc3ccc4cccc5cc-2c1c3c45,inactive,
C=C1CC/C=C(\C)CC[C@@H]2[C@@H]1CC2(C)C,,30.1 µM (active)
COC(=O)c1ccc(C(=O)OC)cc1,inactive,
CC(C)(C)c1cccc(O)c1,inactive,
C=CC(=O)OCC(CO)(COC(=O)C=C)COC(=O)C=C,,0.0478 µM (active)
